Compounds with a hit are over-represented: about 1.1% of the library has one in this group of screens.
Eya2 phos inh = qHTS Assay for Inhibitors of the Phosphatase Activity of Eya2. Protein phosphatase EYA2 (Homo sapiens), O00167. recombinant Eya2, OMFP fluorescence dephosphorylation (OMFP is methylfluorescein phosphate). Potency, µM (top dose mostly 76.9 µM), for the others: top-dose activity, negative = inhibition, most hits filed as inhibitors. 0.006% of 330,000 active; note: % is set by controls: 0 for no effect and ±100 for the full control effect
Target sequence (O00167 whole entry, looked up): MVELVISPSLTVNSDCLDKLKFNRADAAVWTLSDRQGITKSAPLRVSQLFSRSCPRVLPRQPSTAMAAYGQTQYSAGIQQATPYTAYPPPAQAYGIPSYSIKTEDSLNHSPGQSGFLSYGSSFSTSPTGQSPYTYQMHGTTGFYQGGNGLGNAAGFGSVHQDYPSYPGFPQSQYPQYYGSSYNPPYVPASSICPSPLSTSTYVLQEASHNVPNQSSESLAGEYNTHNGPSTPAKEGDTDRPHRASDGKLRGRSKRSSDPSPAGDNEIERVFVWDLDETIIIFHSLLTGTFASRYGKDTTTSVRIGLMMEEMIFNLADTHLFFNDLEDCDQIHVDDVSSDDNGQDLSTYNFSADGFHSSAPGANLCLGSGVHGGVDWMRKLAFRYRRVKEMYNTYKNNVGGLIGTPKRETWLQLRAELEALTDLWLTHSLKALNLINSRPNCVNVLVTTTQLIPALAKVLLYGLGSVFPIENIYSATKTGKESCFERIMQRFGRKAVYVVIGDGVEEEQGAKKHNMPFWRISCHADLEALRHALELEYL
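Eya2 (0.2 uM) preincubated 10 min at ambient with compound, then OMFP substrate added at 50 uM; 10 min reaction in 50 mM HEPES pH 7.5, 50 mM NaCl, 5 uM MgCl2, 0.05% BSA, 1 mM DTT. Fluorescence read at Ex 485/Em 525 nm.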
TSG101-PTAP inh = qHTS Assay for Iinhibitors of HIV-1 Budding by Blocking the Interaction of PTAP/TSG101. Tumor susceptibility gene 101 protein (Homo sapiens), Q99816. 340,000 tested, under 10 active. Fluorescence polarization, FITC-PTAP peptide / Tsg101 binding. Potency, µM (top dose mostly 115 µM), for the others: at the highest dose activity change, negative = inhibition, actives largely listed as inhibitors; active = well fitted inhibition curve with a large enough effect in the main read-out, with a control signal flat, not every such curve was filed as active; inconclusive = small, poorly fitted or top-dose-only effect, or effect the other way, or a change in a side signal; inactive = no such curve, though single readings can be large or run the other way; note: % of control where 0% means no effect
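Tsg101 binding domain (10 uM final) was mixed with compound and a FITC-labeled PTAP peptide (50 nM final) in HEPES pH 7.5 buffer with NaCl, Tween 20, EDTA and TCEP; fluorescence polarization was read after 20 min at r.t.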
ALOX12 inh = Primary qHTS assay for inhibitors of human arachidonate 12S-lipoxygenase (ALOX12): Round 2. Polyunsaturated fatty acid lipoxygenase ALOX12 (Homo sapiens), P18054. purified 12hLO, xylenol orange hydroperoxide absorbance. Potency, µM (titrated, usually from 108 µM), for the others: top-dose activity change, negative = inhibition, actives largely listed as inhibitors. 1.1% of 580,000 active. AID 1671190, 2021; note: % is set by controls: 0 for no effect and ±100 for the full control effect
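Purified human 12hLO at 150 nM in 25 mM Hepes, 0.01% Triton X-100, pH 7.0, preincubated 15 min at room temperature with compound. Reaction started with 40 uM arachidonic acid, 30 min at room temperature. Hydroperoxide measured by Fe-xylenol orange, 573/405 nm absorbance ratio.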
USP2a block = qHTS Assay for Inhibitors of Ubiquitin-specific Protease USP2a Using CHOP2 as the Reporter. 0.01% of 330,000 active. USP2 core, Ub-CHOP2 coupled fluorogenic reporter, 485/531. Ubiquitin carboxyl-terminal hydrolase 2 (Homo sapiens), O75604. AID 463254, 2010. Potency, µM (titrated, usually from 38.3 µM), for the others: at the highest dose activity change, negative = inhibition, usual class: inhibitors;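 note: plate controls were DMSO wells for no effect and full inhibition by NEM control for full effect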
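USP2 core (10nM final) preincubated 30min RT with compound in 20mM Tris-HCl pH 8.0, 2mM CaCl2, 2mM beta-mercaptoethanol, 0.05% CHAPS; 25nM Ub-CHOP2 plus 25nM reporter substrate added, fluorescence (Ex485/Em531) read after 60min.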
* marks the source's active call; other numbers are inactive results; ? = inconclusive; / = no result shown; [ ] = dose if it differs, or a comment. Unless noted, calls come from the whole dose curve; as a rule, active = well fitted curve in the direction sought with a large enough effect; inconclusive = small, poorly fitted or top-dose-only effect, or another doubt; inactive = no such curve, though single readings can be large; an effect the other way counts as inactive or inconclusive. Potency is the fitted concentration of half-maximal effect.

SMILES | Eya2 phos inh | TSG101-PTAP inh | ALOX12 inh | USP2a block
S=C(NCCc1ccc(Cl)cc1)Nc1ccc(Nc2ccccc2)cc1 | / | / | 28.2µM* | /
COCc1cn(C[C@H]2C[C@@H](NCc3cccc4c3OCO4)[C@H](O)[C@@H]2O)nn1 | / | / | 3.0% | /
CC1=C[C@@H](CN(C)Cc2cccnc2)[C@H](C(C)C)C[C@H]1Cc1nnc(-c2ccc([N+](=O)[O-])cc2)o1 | / | / | 138.1% | /
O=C(Nc1ccccc1Cl)c1ccc(-c2ccccc2)cc1 | / | / | -12.6% | /
O=C(OCC(=O)N1N=C(c2ccc(Cl)cc2)CC1c1ccco1)c1cncc(Br)c1 (stereo unspecified) | 3.5% | 0.3% | 7.94µM* | -1.3%
Cc1cccc(OC[C@H]2C[C@@H](NC(=O)c3ccc(C#N)cc3)[C@H](O)[C@@H]2O)n1 | / | / | 25.1µM* | /
C=CCN1C(=O)S/C(=C/c2cn(CC(=O)O)c3ccccc23)C1=O | / | / | 31.6µM* | /
N#CC1=C(N)Oc2c(O)cc3ccccc3c2C1c1ccsc1 (stereo unspecified) | -11.6% | -2.9% | 44.7µM* | 0.6%
O=C(NC(=S)Nn1cnnc1)c1ccccc1Br | 10.5% | -3.7% | -26.3% | 0.5%
Cc1ccc(C(=O)/C=C/c2ccc(-c3ccc(C)c(Cl)c3)o2)cc1 | / | / | 14.1µM* | /
S=C(NN=C1CCC(c2ccccc2)CC1)NC1CCCCC1 (stereo unspecified) | / | / | 35.5µM* | /
Cc1c(C(=O)Nc2ccc(C(F)(F)F)cc2)oc2ccccc12 | / | / | 6.7% | /
Fc1cccc(NC(=S)NNc2c3ccccc3nc3ccccc23)c1 | -1.3% | -4.6% | 39.8µM* | -7.6%
C[n+]1cn(CC(O)COCc2ccccc2)c2ccccc21 (stereo unspecified) | 5.2% | -3.3% | 39.8µM* | -1.0%
O=C(Cc1cccs1)NC1CCN(c2cc(C(F)(F)F)ncn2)CC1 | / | / | 1.9% | /
COC(=O)c1ccccc1NC(=S)NC(=O)c1ccc(C)cc1 | -4.6% | -3.2% | 35.5µM* | -0.6%
CC(C)C[C@H]1CNC(=S)N1C[C@H]1CCCN1C[C@H](Cc1ccc(O)cc1)N1C[C@H](Cc2ccc(O)cc2)N(CCc2ccccc2)C1=S | / | / | 44.7µM* | /
O=C(N/N=C/c1cccs1)c1ccc2ccccc2c1 | -5.7% | -0.2% | 0.0% | 0.8%
O=[N+]([O-])c1cccc(-c2ccc(CN3CCN(c4ccccc4)CC3)o2)c1 | 4.7% | -0.5% | 7.08µM* | 3.4%
C/C(=N\Nc1cc(C)nc(NCc2ccccc2)n1)c1ccncc1 | / | / | 17.3% | /
CN(C)c1ncc2c(n1)C(C)(C(=O)Nc1ccncc1)CCC2 (stereo unspecified) | / | / | 9.8%[176 µM] | /
Cc1ccccc1C(C)NC(=O)CSc1nc2cc([N+](=O)[O-])ccc2o1 (stereo unspecified) | / | / | 25.1µM* | /
Cc1ccccc1-c1nc2ccccc2c(=O)n1/N=C/c1ccccc1[N+](=O)[O-] | 4.7% | -6.1% | 31.6µM* | -1.8%
O=c1cnc(-c2ccc(Cl)cc2)cn1O | 6.4% | -5.7% | 50.1µM* | 0.7%
Cc1ncsc1CCC(=O)N1CCN(CCCOc2ccc(F)cc2)CC1 | / | / | 75.0% | /
SMILES | Eya2 phos inh | TSG101-PTAP inh | ALOX12 inh | USP2a block
CC(C)N1C(=O)S/C(=C/c2cn(CC#N)c3ccccc23)C1=O | / | / | 4.47µM* | /
Cn1nc(C(=O)N2CCCN(C(=O)C3CC3)C(c3ccccc3)CC(=O)NCC2)c2ccccc21 (stereo unspecified) | / | / | 41.3% | /
COc1ccc(/C=C(/C#N)C(=O)Nc2ccccc2C(=O)O)cc1OC | / | / | 1.4% | /
Oc1cc2c(cc1C(c1ccc(Br)cc1)N1CCCC1)OCO2 (stereo unspecified) | -12.4% | -4.3% | 11.2µM* | 1.0%
O=C(Cc1ccc(Cl)cc1)Nc1ccc(Br)cn1 | 4.7% | -0.8% | 12.5% | 0.1%
COc1ccc(-n2c(C)cc(/C=C3\C(=O)NN(c4ccccc4)C3=O)c2C)cc1 | -16.8% | 5.5% | 1.5% | -0.9%
C=CCNC(=S)N/N=C/c1cn(-c2ccccc2)nc1-c1ccc(OC)cc1 | -8.1% | -0.2% | 39.8µM* | -1.2%
O=C(N/N=C/c1cccs1)c1cccc2cc[nH]c12 | 25.1µM* | -10.3% | 19.4% | 2.5%
CCCc1noc(-c2ccn3c(CNC(=O)c4ccc(CC)cc4)nnc3c2)n1 | / | / | 39.8µM* | /
O=C(C1CCCC1)N1CC2(CCN(CC3CC3)CC2)Cc2ccccc21 | / | / | 3.1%[6.33 µM] | /
CC(=O)c1cc(Cc2csc(C(C)=O)c2)cs1 | 4.6% | -13.1% | -4.4% | 3.1%
Cc1cccc(-c2cnc3n[nH]c(-c4ccccc4)c3n2)c1 | / | / | 27.7%[176 µM] | /
Nc1ccsc1C(=O)N1CCC2(CCC(=O)N(CC3CCCO3)C2)CC1 (stereo unspecified) | / | / | 7.94µM* | /
Cc1ccc(Cl)cc1NC(=S)NCCSc1ccc(Cl)cc1 | / | / | 35.5µM* | /
C=C(C)CNC(=S)N/N=C1\CCCCc2ccccc21 | -4.7% | 0.8% | 35.5µM* | 1.3%
O=C(O)CCCC(=O)Nc1cccc(C(=O)N2CCCCC2)c1 | / | / | 5.3% | /
CN1c2cc(C(=O)N3CCN(c4cccc(Cl)c4)CC3)ccc2C(=O)N2CCCC21 (stereo unspecified) | / | / | 18.7% | /
Cc1ccc(S(=O)(=O)NNc2c3ccccc3nc3ccc(Cl)cc23)cc1 | / | / | 25.1µM* | /
Cc1cccc(C(=O)NC(=S)NC(C)c2ccccc2)c1 (stereo unspecified) | / | -3.2% | 6.31µM* | /
Cc1ccc(C(CCN(Cc2ccccc2)C(=O)c2ccco2)c2ccco2)cc1 (stereo unspecified) | -2.1% | 11.4% | ? | -19.2%
COc1ccc(-c2cc3c(c4c2ccn4C)C2CCC3C2)cc1F (stereo unspecified) | / | / | -45.7% | /
Cc1ccc(S(=O)(=O)Nc2ccc(Cl)cc2O)cc1 | / | / | 28.2µM* | /
CNC(=O)c1ccc(S(=O)(=O)Nc2ccccc2)cc1 | / | / | 8.3% | /
O=C(O)CN1C(=O)/C(=C\c2cccc(OCc3ccc(Cl)cc3Cl)c2)SC1=S | -0.6% | -9.3% | 25.1µM* | -7.5%
CCOC(=O)c1cc(-c2ccc(OC)cc2)nc2ccc(Br)cc12 | / | / | -10.3% | /
Cc1cccc(C)c1-c1nc(C(=O)NCCc2ccc(Cl)cc2)n2ccccc12 | / | / | 59.5% | /
Cc1ccc(NC(=O)c2cccs2)cc1S(=O)(=O)Nc1cccc(Cl)c1 | -1.6% | -3.7% | -27.5% | -0.4%
Cc1ccc(-c2cnc([C@@H]3COCCN3C(C)C)[nH]2)cc1 | / | / | 15.8%[176 µM] | /
O=C(NC(=S)Nc1ccccc1C(=O)O)c1ccc2ccccc2c1 | 18.4% | 5.6% | 25.1µM* | 1.1%

Screening data deposited in PubChem BioAssay by National Center for Advancing Translational Sciences (NCATS).
